This passage reports binding signal results from paper PMC7862700, “An all-to-all approach to the identification of sequence-specific readers for epigenetic DNA modifications on cytosine”.

What all share (assay): DAPPL (digital affinity profiling via proximity ligation, sequencing); 10 mM Tris-HCl pH 7.5, 50 mM NaCl, 1 mM DTT, 4% glycerol, room temperature, 30 min; GST-TFs on glutathione beads, 16-mer random dsDNA library, 0.1% formaldehyde crosslink after washing; high values mean tight binding
What all share (settings): protein: recombinant; tags: N-terminal GST; dsDNA, one strand shown

For one experiment, the target named is T1, ELK4 (Homo sapiens, UniProt P28324-2 1-405).
T1 sequence: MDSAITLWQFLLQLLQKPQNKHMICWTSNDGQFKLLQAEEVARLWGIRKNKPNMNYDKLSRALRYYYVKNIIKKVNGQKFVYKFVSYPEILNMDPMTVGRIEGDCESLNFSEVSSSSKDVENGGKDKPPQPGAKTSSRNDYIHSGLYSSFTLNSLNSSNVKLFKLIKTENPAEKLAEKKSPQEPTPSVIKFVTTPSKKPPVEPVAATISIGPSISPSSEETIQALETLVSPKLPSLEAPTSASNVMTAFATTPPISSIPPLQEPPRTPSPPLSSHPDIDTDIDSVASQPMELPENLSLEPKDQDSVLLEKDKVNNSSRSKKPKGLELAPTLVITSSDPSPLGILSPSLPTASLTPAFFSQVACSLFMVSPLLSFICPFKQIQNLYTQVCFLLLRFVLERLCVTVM
The method, boiled down: (§1)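 A tag-only sample was pooled with DNA-barcoded human transcription factors that had been expressed in yeast as GST fusions and captured on glutathione beads. The pools were incubated for 30 min at room temperature with 200 nmole of a random double-stranded 16-mer DNA library in Tris/NaCl/DTT/glycerol buffer, then washed, crosslinked with 0.1% formaldehyde, proximity-ligated (BsaI/T4 ligase, 1 h, 37 °C), PCR-amplified and sequenced on an Illumina NextSeq500. Binding signal is each hexamer's read frequency for a factor divided by its frequency for the tag-only sample.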

In another experiment the target is T2, ELF3 (Homo sapiens, UniProt P78545 1-371).
T2 sequence: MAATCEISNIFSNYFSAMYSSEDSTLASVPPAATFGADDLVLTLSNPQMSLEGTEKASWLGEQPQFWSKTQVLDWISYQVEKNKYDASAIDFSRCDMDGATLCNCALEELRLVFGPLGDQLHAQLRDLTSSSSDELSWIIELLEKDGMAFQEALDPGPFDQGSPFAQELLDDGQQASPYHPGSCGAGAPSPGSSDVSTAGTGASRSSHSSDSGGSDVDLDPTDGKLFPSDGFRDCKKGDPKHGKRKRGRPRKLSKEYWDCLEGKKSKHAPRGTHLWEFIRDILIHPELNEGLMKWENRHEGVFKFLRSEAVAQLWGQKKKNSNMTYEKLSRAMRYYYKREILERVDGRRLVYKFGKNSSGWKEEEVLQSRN
The method, boiled down: as §1

The target of the next experiment is ETV1 (Homo sapiens, UniProt P50549 1-477). The procedure, abridged:
as §1

The next experiment has as its target T3, ERF (Homo sapiens, UniProt P50548 1-548).
T3 sequence: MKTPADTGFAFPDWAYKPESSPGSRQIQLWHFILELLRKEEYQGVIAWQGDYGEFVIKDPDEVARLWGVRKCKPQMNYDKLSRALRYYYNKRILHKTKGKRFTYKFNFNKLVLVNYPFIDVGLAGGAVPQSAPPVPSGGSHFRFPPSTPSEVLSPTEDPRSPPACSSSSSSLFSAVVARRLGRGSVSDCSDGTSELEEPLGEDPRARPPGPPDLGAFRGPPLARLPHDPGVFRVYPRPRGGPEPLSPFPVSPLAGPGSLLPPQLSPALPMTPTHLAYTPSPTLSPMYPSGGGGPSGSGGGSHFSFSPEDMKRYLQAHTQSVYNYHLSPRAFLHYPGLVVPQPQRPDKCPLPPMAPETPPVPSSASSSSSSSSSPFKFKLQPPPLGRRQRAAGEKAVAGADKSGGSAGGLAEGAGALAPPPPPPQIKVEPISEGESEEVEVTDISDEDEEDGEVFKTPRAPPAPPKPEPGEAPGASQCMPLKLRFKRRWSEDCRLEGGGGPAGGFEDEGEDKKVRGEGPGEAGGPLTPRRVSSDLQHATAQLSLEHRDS
The method, boiled down:
as §1

Another experiment deals with T4, ETV3L (Homo sapiens, UniProt Q6ZN32 1-361).
T4 sequence: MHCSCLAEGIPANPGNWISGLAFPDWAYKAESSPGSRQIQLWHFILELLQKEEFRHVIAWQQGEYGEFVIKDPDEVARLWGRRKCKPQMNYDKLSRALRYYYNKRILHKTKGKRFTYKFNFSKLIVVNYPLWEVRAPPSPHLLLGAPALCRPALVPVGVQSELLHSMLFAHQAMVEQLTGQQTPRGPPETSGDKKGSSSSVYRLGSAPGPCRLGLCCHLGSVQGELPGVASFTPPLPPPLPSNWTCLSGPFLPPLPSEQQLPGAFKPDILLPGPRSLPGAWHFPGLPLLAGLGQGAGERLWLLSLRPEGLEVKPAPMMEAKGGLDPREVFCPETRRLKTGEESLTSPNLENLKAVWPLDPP
The procedure, abridged: as §1

Another experiment addresses T5, ETS2 (Homo sapiens, UniProt P15036 1-469).
T5 sequence: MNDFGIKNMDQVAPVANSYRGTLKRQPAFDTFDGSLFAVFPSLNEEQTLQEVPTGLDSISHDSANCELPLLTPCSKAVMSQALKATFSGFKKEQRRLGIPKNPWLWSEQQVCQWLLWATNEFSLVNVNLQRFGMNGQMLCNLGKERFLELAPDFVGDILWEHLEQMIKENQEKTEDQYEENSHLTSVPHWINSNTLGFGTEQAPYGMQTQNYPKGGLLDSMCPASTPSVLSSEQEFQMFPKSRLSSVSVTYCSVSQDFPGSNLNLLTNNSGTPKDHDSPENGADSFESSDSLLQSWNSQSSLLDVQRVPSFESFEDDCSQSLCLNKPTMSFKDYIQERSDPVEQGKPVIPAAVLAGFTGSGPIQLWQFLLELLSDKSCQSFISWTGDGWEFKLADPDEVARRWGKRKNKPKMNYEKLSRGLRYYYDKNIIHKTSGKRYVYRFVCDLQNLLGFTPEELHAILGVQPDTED
The method, boiled down:
as §1

A further experiment concerns the target T6, SPDEF (Homo sapiens, UniProt O95238 1-335).
T6 sequence: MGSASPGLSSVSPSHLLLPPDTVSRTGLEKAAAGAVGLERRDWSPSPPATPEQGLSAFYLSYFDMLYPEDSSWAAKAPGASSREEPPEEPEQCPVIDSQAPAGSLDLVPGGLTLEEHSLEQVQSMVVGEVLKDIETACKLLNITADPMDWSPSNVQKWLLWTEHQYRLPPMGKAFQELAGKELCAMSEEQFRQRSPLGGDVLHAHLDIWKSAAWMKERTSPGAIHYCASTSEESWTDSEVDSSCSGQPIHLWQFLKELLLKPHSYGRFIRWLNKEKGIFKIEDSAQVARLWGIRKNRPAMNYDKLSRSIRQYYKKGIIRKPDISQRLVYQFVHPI
The method, boiled down: as §1

The target in a further experiment is T7, ETV7 (Homo sapiens, UniProt Q9Y603 1-341).
T7 sequence: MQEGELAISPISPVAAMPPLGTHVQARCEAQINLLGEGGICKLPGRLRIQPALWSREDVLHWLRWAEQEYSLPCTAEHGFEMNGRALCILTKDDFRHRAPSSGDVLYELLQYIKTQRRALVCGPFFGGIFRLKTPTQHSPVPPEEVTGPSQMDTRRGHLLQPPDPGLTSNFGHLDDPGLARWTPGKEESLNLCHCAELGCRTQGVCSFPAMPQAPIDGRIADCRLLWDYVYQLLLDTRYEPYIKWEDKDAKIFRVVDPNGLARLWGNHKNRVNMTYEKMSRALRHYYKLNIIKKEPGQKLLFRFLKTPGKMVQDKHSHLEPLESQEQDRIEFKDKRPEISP
The procedure, abridged: as §1

A further experiment has as its target T8, ETV3 (Homo sapiens, UniProt P41162-2 1-143).
T8 sequence: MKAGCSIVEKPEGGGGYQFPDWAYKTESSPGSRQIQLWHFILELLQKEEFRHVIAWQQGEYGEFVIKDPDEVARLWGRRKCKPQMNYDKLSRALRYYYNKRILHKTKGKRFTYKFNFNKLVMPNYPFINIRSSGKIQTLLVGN
The procedure, abridged:
as §1

The target in a further experiment is ETV6 (Homo sapiens, UniProt P41212 1-452). The method, boiled down: as §1
ETV6, sequence (P41212 whole entry): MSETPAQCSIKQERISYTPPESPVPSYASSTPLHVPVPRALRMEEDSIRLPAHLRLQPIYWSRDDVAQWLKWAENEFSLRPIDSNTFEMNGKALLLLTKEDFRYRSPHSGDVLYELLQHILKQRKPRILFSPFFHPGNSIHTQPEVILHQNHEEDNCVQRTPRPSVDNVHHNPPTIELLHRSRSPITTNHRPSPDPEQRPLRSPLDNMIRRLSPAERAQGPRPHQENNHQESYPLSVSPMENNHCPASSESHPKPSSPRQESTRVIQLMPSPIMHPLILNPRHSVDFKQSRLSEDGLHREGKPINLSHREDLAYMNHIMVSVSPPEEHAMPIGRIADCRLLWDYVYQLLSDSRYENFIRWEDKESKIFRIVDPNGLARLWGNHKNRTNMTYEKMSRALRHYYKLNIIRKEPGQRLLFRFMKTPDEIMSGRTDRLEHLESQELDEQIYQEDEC

ETV1, sequence (P50549 whole entry): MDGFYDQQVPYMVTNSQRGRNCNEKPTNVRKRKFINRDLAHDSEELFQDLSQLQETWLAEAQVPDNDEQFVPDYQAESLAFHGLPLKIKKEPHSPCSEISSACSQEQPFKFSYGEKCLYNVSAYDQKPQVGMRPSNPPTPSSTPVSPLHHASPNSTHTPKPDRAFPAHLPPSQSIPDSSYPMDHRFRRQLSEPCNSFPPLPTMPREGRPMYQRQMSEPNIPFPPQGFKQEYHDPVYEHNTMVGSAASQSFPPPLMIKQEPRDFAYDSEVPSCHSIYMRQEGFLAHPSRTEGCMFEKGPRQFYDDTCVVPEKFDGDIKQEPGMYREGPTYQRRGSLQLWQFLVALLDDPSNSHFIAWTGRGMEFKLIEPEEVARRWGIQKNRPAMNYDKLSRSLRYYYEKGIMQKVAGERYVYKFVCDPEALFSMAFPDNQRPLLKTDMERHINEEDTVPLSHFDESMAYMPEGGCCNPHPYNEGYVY

As to CACAGC, the binding signal in the experiment with ELK4 was 1.04 fold enrichment (6-mer frequency, TF over GST control); with ELF3, 1.04 fold enrichment (6-mer frequency, TF over GST control); with ETV1 it was 1.1 fold enrichment (6-mer frequency, TF over GST control); with ERF it was 1.07 fold enrichment (6-mer frequency, TF over GST control); with ETV3L, 1.17 fold enrichment (6-mer frequency, TF over GST control); with ETS2 it was 1.01 fold enrichment (6-mer frequency, TF over GST control). Besides, the binding signal with SPDEF was 1.03 fold enrichment (6-mer frequency, TF over GST control); with ETV7, 1.12 fold enrichment (6-mer frequency, TF over GST control); with ETV3, 1.05 fold enrichment (6-mer frequency, TF over GST control); in the experiment with ETV6 it was 1.01 fold enrichment (6-mer frequency, TF over GST control).
